# Most compounds without a hit are left out; they make up all but 3% or so of the library.
# EWS-Fli inh: blocks EWS/Fli oncoprotein-driven transcription; inhibition, % at 12.6 µM; A673 NR0B1-luciferase reporter, viability-normalised; 350,000 compounds, 0.67% hits;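 active = mean inhibition of at least 50% after viability correction, with every replicate also passing that limit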;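 also: firefly luciferase signal divided by Alamar Blue viability fluorescence both relative to DMSO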
# TRPM1 prom inh: reduces MITF-dependent TRPM1 promoter luciferase signal; SK-MEL-5 TRPM1 promoter luciferase, 24 h; inhibition, % at 12.5 µM; 330,000 compounds, 0.83% hits; AID 488899;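 active = mean inhibition across replicates of 60% or more, whatever share of single replicates reaches that level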
# PAX8 reporter: PAX8 transcriptional activity inhibition. RMG-I TPO-luciferase reporter, SteadyGlo, 24 h. inhibition, % at 12.6 µM. 360,000 compounds, 1.2% hits. AID 652154;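 active = mean replicate inhibition at least 60% with every replicate also reaching 60%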;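 also: luciferase light reporting Pax8 driven TPO promoter activity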
# Shn3 inh set2: reduces Shn3 3'UTR luciferase signal in osteoblasts; Clone20 osteoblast Shn3 3'UTR firefly luciferase, 24 h; inhibition, % at 12.5 µM; 360,000 compounds, 0.52% hits;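 active = mean inhibition of at least 75% with every replicate also reaching 75%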
# ABHD5-PLIN5 inh: ABHD5-PLIN5 protein interaction inhibition; AID 602281; Q00G26+Q8WTS1; Split G. princeps luciferase complementation, luminescence, 4 h; inhibition, % at 4 µM; 360,000 compounds, 0.78% hits;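 active = inhibition above the mean inhibition across every tested compound plus 3 SD, cut at about 22% in these data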
# Target sequence (Q00G26 whole entry, looked up): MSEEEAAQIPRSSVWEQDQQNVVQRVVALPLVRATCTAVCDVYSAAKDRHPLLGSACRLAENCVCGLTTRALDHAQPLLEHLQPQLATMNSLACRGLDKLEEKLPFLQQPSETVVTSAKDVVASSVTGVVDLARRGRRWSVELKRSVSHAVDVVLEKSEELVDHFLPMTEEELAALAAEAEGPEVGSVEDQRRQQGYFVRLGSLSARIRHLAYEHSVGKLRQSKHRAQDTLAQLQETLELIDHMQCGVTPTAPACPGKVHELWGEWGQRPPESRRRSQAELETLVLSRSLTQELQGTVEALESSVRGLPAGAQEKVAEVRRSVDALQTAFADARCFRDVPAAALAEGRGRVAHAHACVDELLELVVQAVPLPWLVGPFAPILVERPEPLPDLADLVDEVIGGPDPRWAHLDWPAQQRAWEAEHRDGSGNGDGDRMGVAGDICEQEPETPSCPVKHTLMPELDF
# Target sequence (Q8WTS1 whole entry, looked up): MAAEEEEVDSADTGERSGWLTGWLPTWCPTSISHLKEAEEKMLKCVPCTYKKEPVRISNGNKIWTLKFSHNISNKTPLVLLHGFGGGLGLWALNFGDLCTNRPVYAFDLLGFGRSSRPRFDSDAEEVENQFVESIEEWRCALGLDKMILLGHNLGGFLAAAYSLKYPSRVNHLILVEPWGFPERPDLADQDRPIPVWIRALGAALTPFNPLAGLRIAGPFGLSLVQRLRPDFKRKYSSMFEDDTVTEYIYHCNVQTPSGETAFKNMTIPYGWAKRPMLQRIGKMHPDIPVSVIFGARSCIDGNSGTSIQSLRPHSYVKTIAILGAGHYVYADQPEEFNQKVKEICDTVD
# Peg3 promoter: Peg3 promoter activity inhibition; AID 588405; inhibition, % at 20 µM; HeLa PEG-Prom luciferase reporter, luminescence, overnight; 360,000 compounds, 1.7% hits;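 active = inhibition of at least 50% at 20 µM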
# ABHD5-PLIN5 conf: ABHD5-PLIN5 interaction inhibition, confirmed; 2,200 compounds, 67% hits; biochemical ABHD5-PLIN5 interaction, luminescence; AID 651612; inhibition, % at 4 µM; shares compounds with ABHD5-PLIN5 inh; in the data active = inhibition above about 23%
# HNF4 counter: active in HNF4 split-luciferase counter-screen for ABHD5-PLIN5 inhibitors; shares compounds with ABHD5-PLIN5 inh; HNF4 dimerization, luminescence, biochemical; inhibition, % at 4 µM; 2,200 compounds, 77% hits;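 active = mean inhibition across replicate wells exceeding the computed hit threshold, cut at about 13% in these data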;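 also: light from luciferase halves that rejoin when HNF4 fusion proteins dimerize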
# A number is an active result; . = inactive; ? = inconclusive; / = no result shown.
SMILES,EWS-Fli inh,TRPM1 prom inh,PAX8 reporter,Shn3 inh set2,ABHD5-PLIN5 inh,Peg3 promoter,ABHD5-PLIN5 conf,HNF4 counter
O=C1C(O)=CC(=C(c2ccccc2)c2ccccc2)c2ccccc21,.,61.3,.,.,97.2,.,.,87.6
C[C@H](CO)N1C[C@H](C)[C@@H](CN(C)Cc2ccc(C(=O)Nc3ccccc3N)cc2)Oc2c(NC(=O)C3CCCCC3)cccc2C1=O,.,.,.,.,72.5,.,.,.
CC(=O)c1ccc(Nc2nc(C(N)CC(C)C)cs2)cc1 (stereo not given),.,/,.,.,.,.,/,/
C=CCNC(=O)/C(C#N)=C/c1cc(Br)ccc1OC,.,.,.,.,43,.,56,45
COc1cc2c(cc1OC)C(=O)C(Br)CC2 (stereo not given),/,/,/,.,82,65,.,16
CCOC(=O)c1c(CSC(=N)N)n(-c2ccc(C)cc2)c2cc(Br)c(OC(C)=O)cc12,/,?,?,.,31,54,33,30
C[C@@H]1CN([C@H](C)CO)C(=O)c2cc(NS(=O)(=O)c3cn(C)cn3)ccc2O[C@H]1CN(C)Cc1ccc(C(=O)Nc2ccccc2N)cc1,.,/,/,/,/,/,/,/
CC(=O)N(C)C[C@@H]1Oc2ncc(C#Cc3cccc(F)c3)cc2C(=O)N([C@H](C)CO)C[C@H]1C,.,/,/,/,/,/,/,/
O=C(CSc1c2c(nc3cc(Cl)ccc13)CCCC2)NCc1ccco1,/,.,.,.,24,.,42,38
CC(=O)Nc1ccc(/C=N/Nc2nc3ccccc3[nH]2)cc1,.,.,.,.,.,.,/,/
O=C(NCC[C@H]1CC[C@H](NC(=O)Nc2cc(F)ccc2F)[C@H](CO)O1)Nc1ccc(Cl)cc1,.,/,.,/,/,/,/,/
CC1C/C(=C/c2cccn2C)C(=O)/C(=C/c2cccn2C)C1 (stereo not given),/,.,.,.,42,.,.,54
Cc1ccc(C(=O)c2c(C)oc3c2C(=O)C(=O)c2ccccc2-3)cc1,/,.,/,96.3,51.2,101.2,83.9,60.1
C#CCOc1c(/C=C\c2nc(O)c([N+](=O)[O-])c(=O)[nH]2)cc(Br)cc1OC,.,.,.,.,46,.,83,74
CC(C)CC#Cc1ccc2c(c1)O[C@@H](CN(C)C(=O)c1ccncc1)[C@@H](C)CN([C@H](C)CO)S2(=O)=O,.,/,/,/,/,/,/,/
C[C@@H]1CCCCO[C@@H](CN(C)Cc2ccncc2)[C@@H](C)CN([C@H](C)CO)C(=O)c2cc(NS(=O)(=O)c3cn(C)cn3)ccc2O1,.,/,.,/,/,/,/,/
O=C(c1ccc(-c2ccc([N+](=O)[O-])cc2)o1)N1CCCCCCC1,.,.,.,.,39,105,42,33
O=c1[nH]c(/C=C\c2cccc(Cl)c2)nc(O)c1[N+](=O)[O-],.,.,.,.,51,.,88,75
O=c1c2ccccc2sc2nc(C3CCCCC3)n(Cc3ccco3)c(=O)c12,/,.,/,.,26,.,37,43
O=c1[nH]c(/C=C\c2cccc(F)c2)nc(O)c1[N+](=O)[O-],.,.,.,.,36,.,69,54
Cc1ccc(/C=C/C(=O)N2CCN(S(=O)(=O)c3ccc(C)c(C)c3)CC2)o1,/,.,.,.,44,.,43,62
COc1ccc(S(=O)(=O)N(C)C[C@@H]2Oc3ccc(NC(=O)c4ccncc4)cc3C(=O)N([C@H](C)CO)C[C@H]2C)cc1,.,/,/,/,/,/,/,/
O=C(NCC[C@@H]1CC[C@H](NC(=O)Nc2cc(F)ccc2F)[C@H](CO)O1)Nc1ccc(F)cc1,.,/,/,/,/,/,/,/
CN1CCN(C(=O)C[C@H]2CC[C@H]3[C@@H](COC[C@H](O)CN3C(=O)Nc3ccc(F)cc3)O2)CC1,.,/,.,/,/,/,/,/
C[C@H](CO)N1C[C@H](C)[C@H](CN(C)C(=O)Nc2ccccc2)Oc2ccc(NC(=O)Cc3ccccc3)cc2CC1=O,.,/,.,/,/,/,/,/
SMILES,EWS-Fli inh,TRPM1 prom inh,PAX8 reporter,Shn3 inh set2,ABHD5-PLIN5 inh,Peg3 promoter,ABHD5-PLIN5 conf,HNF4 counter
O=c1[nH]cnc(O)c1C1C=CC=CC=C1,.,.,.,.,50,.,32,49
C[C@H](CO)N1C[C@H](C)[C@H](CN(C)C(=O)Nc2ccc3c(c2)OCO3)Oc2ncc(-c3cncnc3)cc2C1=O,.,/,/,/,/,/,/,/
Cc1ccc2c(c1)/C(=C/c1ccccc1F)C(=O)N2,.,.,.,.,31.0,.,44.0,39.5
CN(C)CC(=O)Nc1ccc2c(c1)[C@H]1C[C@H](CC(=O)NCc3ccc(-c4ccccc4)cc3)O[C@H](CO)[C@H]1O2,.,/,.,/,/,/,/,/
COC(=O)C(CC(=O)c1ccc(Br)cc1)n1nc(C)cc1C (stereo not given),.,.,.,.,37,.,.,52
O=[N+]([O-])c1cc(S(=O)(=O)C(F)(F)F)ccc1Sc1nc2ccccc2[nH]1,/,96,/,.,54,104,59,79
Cc1ccc(NC(=O)Cn2cnc(C(=O)Nc3ccc(C)c(C)c3)n2)cc1C,.,.,.,.,.,.,/,/
O=C(c1ccoc1)N1CCN(c2cc(-c3ccncc3)nc3cc(-c4cccc(Cl)c4)nn23)CC1,.,/,.,.,.,.,/,/
COc1ccc(NC(=O)N(C)C[C@H]2OCCCC[C@H](C)Oc3ccc(NC(=O)Nc4c(C)noc4C)cc3C(=O)N([C@@H](C)CO)C[C@@H]2C)cc1,.,/,.,/,/,/,/,/
Cc1ccccc1OCCCN1C(=O)C(=O)c2cccc(C)c21,.,.,.,.,27,.,49,48
